Consider 35 compounds from PubChem BioAssay AID933 (National Center for Advancing Translational Sciences (NCATS), 2009).

Inconclusive results are not listed. Values without a mark were called inactive. Calls of active or inactive are those of the source. The call rests on the fitted dose curve; in most records, active means well fitted activation curve with a large enough effect in the signal ratio, with a control signal flat; inconclusive means small, poorly fitted or top-dose-only effect, or a change in a side signal; inactive means flat fitted curve, though single readings scatter; the % refers to the signal ratio.
Potency means the concentration at half of the fitted maximal effect.

Chain of Thyrotropin receptor (Homo sapiens) (P16473 whole entry, looked up): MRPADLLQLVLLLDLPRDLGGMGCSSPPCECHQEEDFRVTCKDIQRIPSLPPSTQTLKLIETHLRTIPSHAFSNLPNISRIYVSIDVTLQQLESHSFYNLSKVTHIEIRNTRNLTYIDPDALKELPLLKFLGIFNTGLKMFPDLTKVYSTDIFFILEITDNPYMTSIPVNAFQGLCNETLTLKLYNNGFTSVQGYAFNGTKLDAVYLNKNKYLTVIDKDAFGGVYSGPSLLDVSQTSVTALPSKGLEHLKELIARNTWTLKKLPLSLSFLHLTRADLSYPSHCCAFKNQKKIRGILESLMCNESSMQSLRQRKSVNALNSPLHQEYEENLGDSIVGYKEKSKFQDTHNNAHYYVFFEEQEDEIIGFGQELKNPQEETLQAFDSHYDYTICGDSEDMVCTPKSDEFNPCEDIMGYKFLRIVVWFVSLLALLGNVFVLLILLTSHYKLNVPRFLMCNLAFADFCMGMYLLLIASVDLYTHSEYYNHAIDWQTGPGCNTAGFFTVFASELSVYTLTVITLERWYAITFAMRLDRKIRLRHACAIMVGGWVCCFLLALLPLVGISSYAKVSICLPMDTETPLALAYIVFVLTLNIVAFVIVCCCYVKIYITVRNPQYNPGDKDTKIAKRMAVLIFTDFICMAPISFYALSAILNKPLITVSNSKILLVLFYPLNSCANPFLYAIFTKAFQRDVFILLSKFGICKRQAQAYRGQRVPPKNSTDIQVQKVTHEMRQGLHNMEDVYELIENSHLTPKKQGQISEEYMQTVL

The assay concerns the target Thyrotropin receptor (Homo sapiens) (UniProt P16473). The experiment in a line: Secondary Concentration-Response Assay for Agonists of the Thyroid Stimulating Hormone Receptor: HTRF Activity Detection.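 On activation: HEK 293 cells stably expressing human TSHR with RO 20-1724 phosphodiesterase inhibitor; % of control where 0% means no effect.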 Conditions: HEK293-TSHR cells, cAMP HTRF ratio, 30 min; series mostly up to 91.7 µM; activation: at the top concentration. The procedure, abridged: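 Orthogonal confirmation in a separate TSHR-transfected HEK 293 line: cells in medium with 10 % FCS and 100 uM RO 20-1724 got compound for 30 min at room temperature. cAMP was measured by HTRF (d2-cAMP/anti-cAMP antibody), 615/660 nm emission.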
Take `COc1ccc(C(=O)O)cc1COc1ccc(NC(C)=O)cc1`: the “activation” value is 8.56%.

For the compound `COc1ccc(C2Nc3ccccc3C(=O)N2CCO)cc1COc1ccc(NC(C)=O)cc1` (stereo not given), the “activation” value is 5.23%.

For `CC(=O)Nc1ccc(S(=O)(=O)N(C)c2ccccc2)cc1`, the activation is -0.796% [at 0.00035 µM].

Turning to `COc1ccc(C2Nc3ccccc3C(=O)N2c2ccc(Cl)cc2)cc1Cn1cc([N+](=O)[O-])cn1` (stereo not given), the “activation” value was 0.476%.

Turning to `CCCN1C(=O)c2ccccc2NC1c1ccc(OC)c(COc2ccc([N+](=O)[O-])cc2)c1` (stereo not given), the “activation” value was 1.07%.

As for `COc1ccc(C2Nc3ccccc3C(=O)N2Cc2ccc(C(C)(C)C)cc2)cc1COc1ccc(NC(C)=O)cc1` (stereo not given), the “activation” value is 12.7%.

Take `CCCN1C(=O)c2ccccc2NC1c1ccc(OC)cc1OC` (stereo not given): the “activation” value was 3.69%.

For the compound `COc1ccc(C2Nc3ccccc3C(=O)N2CCc2ccc(Cl)cc2Cl)cc1COc1ccc(NC(C)=O)cc1` (stereo not given), the “activation” value is 2.61%.

As for `COc1cc(C2Nc3ccccc3C(=O)N2c2ccccc2OC)ccc1O` (stereo not given), the “activation” value was 1.38%.

On to `CCCN1C(=O)c2ccccc2NC1c1ccc(OC)c(CSc2ccccn2)c1` (stereo not given), for which the “activation” value was 3.44%.

In the case of `COc1ccc(C2Nc3ccccc3C(=O)N2Cc2ccccc2)cc1COc1ccc([N+](=O)[O-])cc1` (stereo not given), the “activation” value was 1.19%.

Consider `COc1cc(C2Nc3ccccc3C(=O)N2Cc2ccccc2)ccc1OCc1ccccc1` (stereo not given), for which the “activation” value was 1.28%.

On to `COc1ccc(-c2cc(C(F)(F)F)nc(SCCC(=O)N3CCOCC3)n2)cc1`, for which the activation is 0.123% [at 0.00035 µM].

Turning to `CN(Cc1ccco1)C(=O)Cn1c(=O)oc2cc(S(=O)(=O)NCc3ccccc3)ccc21`, the activation was 0.961% [at 0.00035 µM].

Consider `COc1ccc(C2Nc3ccccc3C(=O)N2Cc2ccco2)cc1COc1cccc(NC(C)=O)c1` (stereo not given), for which the “activation” value was 8.92%.

As for `O=C1c2ccccc2N2C(=O)c3ccccc3C2N1Cc1ccco1` (stereo not given), the “activation” value is 1.3%.

As for `CCS(=O)(=O)N1CCN(C(C)CCc2ccccc2)CC1` (stereo not given), the activation is 0.972% [at 0.00035 µM].

In the case of `CCOC(=O)c1cnc(-n2nc(C)cc2C)nc1-n1nc(C)cc1C`, the activation is -0.245% [at 0.00035 µM].

For the compound `COc1ccc(-c2nc3ccccc3n2Cc2ccccc2)cc1COc1ccc(NC(C)=O)cc1`, the “activation” value is 16.2%.

Take `Cc1nn(C)c(C)c1S(=O)(=O)N(CC(=O)Nc1ccccn1)c1ccc(C(C)C)cc1`: the activation was -0.155% [at 0.00035 µM].

Take `COc1ccc2c(c1OC)C(=O)N1c3ccccc3C(=O)N(c3ccc(F)cc3)C21` (stereo not given): the “activation” value was 0.277%.

With `COc1ccc(C(=O)N(Cc2ccco2)Cc2cccs2)c(O)c1`, the Potency is 50.1 µM (active).

As to `CS(=O)(=O)N1CCN(C(=O)c2cc(-c3cccs3)nc3ccccc23)CC1`, the activation was 0.0393% [at 0.00035 µM].

With `COc1ccc(C2Nc3ccccc3C(=O)N2Cc2ccco2)cc1COc1ccc(F)cc1` (stereo not given), the “activation” value is 0.829%.

For `COc1ccc(C2=Nn3c(nnc3-c3ccccc3OC)SC2)cc1OC`, the “activation” value is 7.27%.

Turning to `Cc1ccc(S(=O)(=O)N2CCC(C(=O)NCCCN3CCCCCC3)CC2)cc1`, the activation is 0.566% [at 0.00035 µM].

In the case of `O=C(Nc1ccccn1)NC12CC3CC(CC(C3)C1)C2`, the activation is 0.487% [at 0.00035 µM].

As for `CC(=O)Nc1cccc(OCc2cccc(C3Nc4ccccc4C(=O)N3Cc3ccco3)c2)c1` (stereo not given), the “activation” value is 2%.

With `CCOc1cc(C(=O)N(C)c2ccccc2)cc(OCC)c1OCC`, the activation is 1.28% [at 0.00035 µM].

`COc1ccc(C2Nc3ccccc3C(=O)N2Cc2cccc(Cl)c2)cc1COc1ccc(NC(C)=O)cc1` (stereo not given): the Potency is 2.82 µM (active).

On to `O=C(c1cc(Br)ccc1O)N(Cc1ccco1)Cc1cccs1`, for which the “activation” value was 6.91%.

As to `O=C(c1cc(-c2cccs2)on1)N1CCCc2ccccc21`, the activation was 0.238% [at 0.00035 µM].

As to `COc1ccc(C2Nc3ccccc3C(=O)N2c2ccc(C)cc2)cc1Cn1cc([N+](=O)[O-])cn1` (stereo not given), the “activation” value was 2.13%.

As to `COc1ccc(C2Nc3ccccc3C(=O)N2Cc2ccccc2)cc1COc1ccc(C)cc1` (stereo not given), the “activation” value is 18.2%.

In the case of `COc1ccc(-c2nc3ccc(Cl)cc3c(=O)n2Cc2ccccc2)cc1COc1ccc(NC(C)=O)cc1`, the “activation” value is 20.5%.
